Experimental findings from PubChem BioAssay (NCI) are described below.

This is part of a sample that, as a whole, favours compounds with a hit. Of some 83,000 tested, about 20% had one in any assay.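 Note: values are percent growth. 100 is the growth of untreated cells, values between 100 and 0 indicate rising inhibition; between -100 and 0 indicates cell death.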 Values without a mark were called inactive. Activity calls are given as the source filed them. Rule for the calls: active = growth percent below 10; inactive = the rest.

What all share (assay): NCI-60 one-dose screen, 48 h (100 = growth as untreated, 0 = no growth, -100 = all killed)
What all share (details): 10 µM unless noted

Assay [1] relates to SK-MEL-2 melanoma.
Assay [2] relates to EKVX NSCLC.
Assay [3] deals with SN12C renal.
The subject of assay [4] is UO-31 renal.
The subject of assay [5] is TK-10 renal.
Assay [6] concerns ACHN renal.
Assay [7] relates to CAKI-1 renal.
Assay [8] has as its system A498 renal.
The subject of assay [9] is CCRF-CEM leukemia.
Assay [10] relates to MOLT-4 leukemia.
In assay [11] the test system is RPMI-8226 leukemia.
Assay [12] concerns OVCAR-8 ovarian.
The test system of assay [13] is OVCAR-5 ovarian.
The test system of assay [14] is OVCAR-4 ovarian.
Assay [15] concerns SK-OV-3 ovarian.
The test system of assay [16] is IGROV1 ovarian.
Assay [17] concerns OVCAR-3 ovarian.
For assay [18], the system named is HS 578T breast.
Assay [19] deals with NCI/ADR-RES ovarian.

On to `COc1nc2ccc(C)cc2cc1-c1nc2c(cnn2-c2ccccc2)c(=O)[nH]1`, for which the growth is 60.5% in assay [1]; 85.1% in assay [2]; 98.3% in assay [3]; 69.4% in assay [4]; 109% in assay [5]; 94.3% in assay [6]. Further, the growth in [7] is 86.9%; in assay [8] it was 72.7%; in [9] it was 79.4%; in assay [10] it was 75.2%; in assay [11] it was 80.8%; in [12], 94%. The growth was 94.5% in [13]; 94.9% in [14]; 73.6% in assay [15]; 77.4% in [16]; 50.2% in assay [17]; 90.6% in [18]. The growth in [19] is 74.3%.

For the compound `Cn1cc(-c2ccc3cc(-c4ccc(CC(=O)Nc5cc(C(C)(C)C)nn5C)cc4)cnc3c2)cn1`, the growth was -38.4% (active) in assay [1]; 23.5% in assay [2]; 5.18% (active) in assay [3]; 1.27% (active) in [4]; 15.8% in assay [5]; 3.05% (active) in assay [6]. The growth was 0.564% (active) in [7]; -18.5% (active) in [8]; 23% in [9]; 13.2% in assay [10]; 3.3% (active) in assay [11]; 3.03% (active) in assay [12]. Also, the growth in assay [13] was 43.8%; in assay [14] it was 3.73% (active); in assay [15], -5.28% (active); in [16], -1.22% (active); in [17] it was 14.2%; in [18], -1.77% (active). Also, the growth in assay [19] was -2.56% (active).

Regarding `COC(=O)/C=C1\S/C(=N\Nc2ccc([N+](=O)[O-])cc2[N+](=O)[O-])N(C2CCCCC2)C1=O`, the growth in assay [1] was 90.5%; in assay [2] it was 78.5%; in assay [3], 21.6%; in [4] it was 19.2%; in assay [5], 60.2%; in assay [6], 42.3%. In addition, the growth is 57.1% in assay [7]; 63.1% in assay [8]; 17.9% in [9]; 42.7% in assay [10]; -21.8% (active) in assay [11]; 35.4% in assay [12]. The growth in [13] is 84.3%; in [14] it was 47.1%; in assay [15], 96.8%; in assay [16] it was 58.4%; in assay [17] it was 25.2%; in [18], 65.2%.

In the case of `COc1ccc(N2C(=O)C(Oc3ccccc3)C2c2ccc(C)cc2)cc1` (stereo unspecified), the growth was 106% in assay [1]; 88.8% in assay [2]; 104% in [3]; 91.9% in assay [4]; 126% in assay [5]; 95.7% in assay [6]. The growth in [7] is 93%; in assay [8], 77.9%; in assay [9], 101%; in [10], 101%; in [11], 106%; in assay [12] it was 91.8%. The growth in [13] is 100%; in assay [14], 93.4%; in [15], 106%; in assay [16] it was 102%; in [17] it was 112%; in assay [18] it was 94%. Further, the growth in [19] is 101%.

Take `C=CCNc1ccc2c3c(cccc13)C(=O)N(N1C(=O)c3cccc4cccc(c34)C1=O)C2=O`: the growth in assay [1] is 107%; in assay [2], 92.8%; in assay [3], 101%; in assay [4], 81.1%; in assay [5], 105%; in [6], 103%. Further, the growth in assay [7] was 94.1%; in assay [8] it was 119%; in assay [9], 109%; in assay [10] it was 101%; in [11], 109%; in assay [12], 100%. In addition, the growth is 101% in [13]; 107% in assay [14]; 108% in assay [15]; 103% in assay [16]; 108% in [17]; 97.2% in [18]. In assay [19], the growth was 101%.

Consider `CN1CCN(Cc2ccc(NC(=O)c3cncc(C#Cc4cnccc4C#N)c3)cc2C(F)(F)F)CC1`, for which the growth in assay [1] is 52%; in assay [2], 66.4%; in [3], 60.5%; in assay [4] it was 43.5%; in [5], 108%; in assay [6], 66.8%. Moreover, the growth in [7] was 54.8%; in assay [8], 84.9%; in assay [9], 59%; in assay [10], 66.1%; in assay [11], 34.1%; in assay [12], 74.2%. Further, the growth was 60.5% in assay [13]; 35.9% in assay [14]; 101% in assay [15]; 67.2% in [16]; 86.3% in assay [17]; 24% in [18]. For the same compound, the growth in assay [19] was 74%.

With `Cc1nc2cnc(N)c(C#Cc3cncc(C(=O)Nc4ccc(CN5CCN(C)CC5)c(C(F)(F)F)c4)c3)c2nc1C`, the growth was -33.9% (active) in assay [1]; 7.92% (active) in assay [2]; 9.49% (active) in assay [3]; 2.11% (active) in assay [4]; 4.77% (active) in [5]; 0.0511% (active) in [6]. Also, the growth in assay [7] is -36.4% (active); in [8], -81% (active); in [9], 13.7%; in assay [10], 8.72% (active); in assay [11], -23% (active); in [12], 10.4%. The growth is 8.89% (active) in assay [13]; -10.9% (active) in assay [14]; 8.06% (active) in [15]; -10.4% (active) in assay [16]; 8.72% (active) in assay [17]; -20.2% (active) in assay [18]. Besides, the growth in [19] is 36.1%.

`COc1cc(C(=O)c2cc(C)c3[nH]c4ccc(O)cc4c3c2C)cc(OC)c1OC`: the growth in [1] is 62.3%; in assay [2], 35.9%; in [3], 25%; in [4], 22.2%; in assay [5], 93.3%; in assay [6], 24.3%. Besides, the growth in assay [7] is 24.5%; in [8], -12.7% (active); in assay [9] it was 15.5%; in [10], 15.1%; in [11] it was 8.34% (active); in assay [12] it was 27.3%. In addition, the growth in [13] is 38.9%; in assay [14] it was 48.3%; in [15] it was 46.5%; in [16], 12.1%; in [17], -45% (active); in assay [18], 38.1%. The growth in [19] was 8.01% (active).
